# Assay results published in PubChem BioAssay (NCATS).
# Results filed as inconclusive are left out. Where a call stands in place of a potency, no number is given. A number with no mark means an inactive call. Calls of active or inactive are those of the source. Calls follow the shape of the dose curve; as a rule, active = well fitted inhibition curve with a large enough effect; inconclusive = small, poorly fitted or top-dose-only effect; inactive = no such curve, though single readings can be large or run the other way.
# Legend:
# [1] = tested on: Zika virus NS2B-NS3 protease (unlinked complex); assay: Primary screen GU Rhodamine qHTS for Zika virus inhibitors: Unlinked NS2B-NS3 protease assay (AID 1347159); also: nearly all actives have a fitted effect of over 60% in size; also: potency is read from the fitted curve at half-maximal effect
# Procedure, shortened: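 Noncovalent NS2B hydrophilic domain/NS3 protease complex (25 nM final) in 10 mM Tris-HCl pH 8.0, 0.01% Tween 20, preincubated 15 min with compounds (up to 114 microM), then 1.5 microM Rhodamine110 substrate. Fluorescence change over 15 min fitted to 4-parameter Hill.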
# [2] = tested on: Zika virus NS2B-NS3 protease (linked construct); assay: Primary screen NINDS Rhodamine qHTS for Zika virus inhibitors (AID 1347160); also: nearly all actives have a fitted effect of over 55% in size; also: potency is read from the fitted curve at half-maximal effect
# Procedure, shortened: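 Purified NS2B-NS3 protease with the NS2B hydrophilic domain joined by a flexible linker (25 nM) in 10 mM Tris-HCl pH 8.0, 0.01% Tween 20, preincubated 15 min at RT with compound; Rhodamine110 peptide substrate 1.5 µM; fluorescence change over 15 min; 4-parameter Hill fit.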
# [3] = Confirmatory screen NINDS Rhodamine qHTS for Zika virus inhibitors (AID 1347161); also: potency is read from the fitted curve at half-maximal effect; nearly all actives have a fitted effect of over 60% in size
# Procedure, shortened: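 Enzyme (25 nM, linked NS2B-NS3) was preincubated 15 min with compound in 10 mM Tris-HCl pH 8.0, 0.01% Tween 20. Rhodamine110 substrate (1.5 microM) was then added and fluorescence read at start and after 15 min.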
# [4] = Tertiary RLuc qRT-PCR qHTS assay for Zika virus inhibitors (AID 1347169); also: top concentration of the series differs between compounds; nearly all actives have a fitted effect of over 55% in size
# Procedure, shortened: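 Vero cells (1,000/well) infected with recombinant ZIKV-RLuc (Cambodian) at MOI 1-2 after compound addition, 48-72 hrs at 37 degrees C. Live-cell Renilla luciferase substrate added; luminescence read after 1-1.5 hrs.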
compound,measurement,setting,value
COc1cc(C(CO)C(OC2OC(CO)C(O)C(O)C2O)c2ccc(O)c(OC)c2)ccc1O (stereo unspecified),Potency,[1],inactive
same,Potency,[2],inactive
Cc1occc1C(=O)n1ccnc1,Potency,[1],inactive
same,Potency,[2],inactive
Cc1onc(-c2ccccc2Cl)c1C(=O)N(C)c1ccc(Cl)cc1,Potency,[1],inactive
same,Potency,[2],inactive
CC(=O)OCC1OC(OC2COC(OC3COC(OC4C(OC5C(CO)OC(OC6CCC7(C)C(CCC8(C)C7CC=C7C9CC(C)(C)CCC9(C(=O)OC9OC(CO)C(O)C(O)C9OC9OCC(OC%10OCC(O)(CO)C%10O)C(O)C9O)C(O)CC78C)C6(C)C)C(O)C5O)OCC(O)C4O)C(O)C3O)C(O)C2O)C(OC(=O)/C=C/c2ccccc2)C(O)C1OC(C)=O (stereo unspecified),"activity change, negative = inhibition",[1],8.67% [at 19.1 µM]
same,Potency,[2],inactive
CC(=O)/C=C/[C@H]1[C@](C)(O)[C@@H](O)[C@H](O)C2C(C)(C)CCC[C@@]21C (stereo partly specified),Potency,[1],inactive
same,Potency,[2],inactive
O=C(OC[C@H]1O[C@H](O[C@H]2CO[C@H](CO)[C@@H](O)[C@@H]2O)[C@H](O)[C@@H](O)[C@H]1O)c1ccccc1,Potency,[1],inactive
same,Potency,[2],inactive
C[C@H]1[C@H](C)C[C@@H](C(=O)O)C2CC[C@]3(C)C(=CC[C@@H]4[C@@]5(C)CC[C@H](O)C(C)(C)[C@@H]5CC[C@]43C)[C@@H]21 (stereo partly specified),Potency,[2],inactive
C/C=C1/[C@H](O[C@@H]2O[C@H](CO)[C@@H](O)[C@H](O)[C@H]2O)OC=C(C(=O)OC)[C@H]1CC(=O)OCCc1ccc(OC(=O)C[C@@H]2C(C(=O)OC)=CO[C@@H](O[C@@H]3O[C@H](CO)[C@@H](O)[C@H](O)[C@H]3O)/C2=C/C)cc1,Potency,[2],inactive
CCN1CCN(C(=O)N[C@@H](C(=O)N[C@@H]2C(=O)N3[C@@H]2SC(C)(C)[C@@H]3C(=O)O)c2ccccc2)C(=O)C1=O,Potency,[1],inactive
same,Potency,[2],inactive
CC1CCC2C(C)(C)C(O)C(O)CC2(C)C12Cc1c(O)cc(CO)c(C=O)c1O2 (stereo unspecified),Potency,[2],inactive
CC1=C2CC3C(CCC3(C)O)C(C)(O)CC2OC1=O (stereo unspecified),Potency,[1],inactive
same,Potency,[3],44.1 µM (active)
same,Potency,[4],inactive
CC(=O)OC[C@@]12C(=O)C[C@@H](C)[C@]3(C[C@@H](c4ccoc4)OC3=O)[C@H]1CC[C@H](OC(C)=O)[C@]21CO1,Potency,[1],inactive
same,Potency,[2],inactive
NC1Nc2ccccc2C1(N)CC1NC(=O)C(Cc2ccccc2)NC(=O)C(Cc2ccccc2)NC1=O (stereo unspecified),Potency,[2],inactive
O=C(NCC(=O)N1CCCC1)Nc1ccc2ccccc2c1,Potency,[1],inactive
same,Potency,[2],inactive
CCN(CCN(C)C)C(=O)CNCc1cc(C(N)=O)ccn1,Potency,[1],inactive
same,Potency,[2],inactive
O=C(OCC1=C[C@@H](O)[C@@H]2C=CO[C@@H](O[C@@H]3O[C@H](CO)[C@@H](O)[C@H](O)[C@H]3O)[C@H]12)c1ccc(O)cc1,Potency,[2],inactive
COc1cc(C)c(C(=O)O[C@@H]2[C@H](O)[C@@H](CO)O[C@H]2n2ccc(=O)[nH]c2=O)c(OC)c1,Potency,[1],inactive
same,Potency,[2],inactive
C/C=C/C=C/C=C/C(=O)OC1C=C2C(O)OC(=O)[C@]2(O)[C@@]2(C)CCCC(C)(C)[C@H]12 (stereo partly specified),Potency,[1],6.31 µM (active)
same,Potency,[2],12.6 µM (active)
CN[C@H](CNC(=O)N1CCC[C@@H]([C@@H](OCCNC(=O)OC)c2cccc(Cl)c2)C1)C[C@H]1CCCOC1,Potency,[1],inactive
same,Potency,[2],inactive
N#Cc1cccc(-c2nc(-c3cccnc3)no2)c1,Potency,[1],inactive
same,Potency,[2],inactive
COCCN1CCC(C(=O)NO)(S(=O)(=O)c2ccc(Oc3ccc(OC(F)(F)F)cc3)cc2)CC1,Potency,[1],inactive
same,Potency,[2],inactive
C/C=C/C=C/[C@@H]1O[C@](O)([C@H](CC)C(=O)NC/C=C/C=C(\C)[C@@H](OC)[C@@H](C)[C@@H]2O[C@H](/C=C/C=C/C=C(\C)C(=O)c3c(O)ccn(C)c3=O)[C@H](O)[C@@H]2O)[C@H](O)[C@H](O)C1(C)C,Potency,[1],inactive
same,Potency,[2],inactive
CC(=O)OCC1OC(O[C@H]2CC[C@]34C[C@]35CC(O)[C@]3(C)[C@@H]([C@H](C)CC/C=C(\C)C(=O)O)C(O)C[C@@]3(C)C5CC[C@H]4C2(C)C)C(O)C(O)C1OC1OCC(O)C(O)C1O (stereo partly specified),Potency,[1],inactive
same,Potency,[2],inactive
CC1=C2CC(O)(C(C)(C)O)C(O[C@@H]3O[C@H](CO)[C@@H](O)[C@H](O)[C@H]3O)CC(C)C2CC1=O (stereo partly specified),Potency,[2],inactive
CC1(C)CC[C@]2(C(=O)O[C@@H]3O[C@H](CO[C@@H]4O[C@H](CO[C@@H]5O[C@H](CO)[C@H](O)[C@H](O)[C@H]5O)[C@@H](O)[C@H](O)[C@H]4O)[C@@H](O)[C@H](O[C@@H]4O[C@H](CO)[C@@H](O)[C@H](O)[C@H]4O)[C@H]3O)[C@H](O)C[C@]3(C)C(=CCC4[C@@]5(C)CC[C@H](O[C@@H]6OC[C@@H](O)[C@H](O)[C@H]6O)[C@@](C)(C(=O)O)C5CC[C@]43C)[C@@H]2C1 (stereo partly specified),Potency,[2],inactive
COC(=O)[C@]1(C)CCC[C@@]2(C)[C@@H]3CC[C@@H]4C[C@@]3(CC[C@@H]21)C[C@H]4C(=O)O,Potency,[1],inactive
same,Potency,[2],inactive
CCC(C)/C=C(C)/C=C/C1=CC2=C(Cl)C(=O)C(C)(OC(C)=O)C(=O)C2=CN1C(CCCN=C(N)N)C(=O)O (stereo unspecified),Potency,[2],inactive
C[C@]1(OC(=O)/C=C\c2ccc(O)cc2)C[C@@H](O)[C@]2(O)C=CO[C@@H](O[C@@H]3O[C@H](CO)[C@@H](O)[C@H](O)[C@H]3O)C12 (stereo partly specified),Potency,[1],inactive
same,Potency,[2],inactive
C[C@@H]1O[C@@H](O[C@@H]2[C@@H](O)[C@H](O[C@@H]3[C@@H](O)[C@@H](O)[C@H](O[C@H]4[C@H](OC(=O)[C@]56CCC(C)(C)C[C@H]5C5=CCC7[C@@]8(C)C[C@H](O)[C@H](O[C@@H]9O[C@H](C(=O)O)[C@@H](O)[C@H](O)[C@H]9O)[C@@](C)(CO)C8[C@H](O)C[C@@]7(C)[C@]5(C)C[C@H]6O)O[C@@H](CO)[C@@H]4O)O[C@H]3C)OC[C@H]2O)[C@H](O)[C@H](O)[C@H]1O (stereo partly specified),"activity change, negative = inhibition",[1],24.9% [at 19.1 µM]
same,Potency,[2],inactive
